# Reference: PubChem BioAssay AID720582 (The Scripps Research Institute Molecular Screening Center, 2013)
# Hit rate of the full screen: of about 370,000 compounds, about 2,300 (0.62%) were called active. The sample holds actives, similar compounds and a random draw of the others, so the mix is not that of the screen. Unmarked numbers belong to inactive results.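 Rule for the calls: active = inhibition above a per-campaign cutoff equal to the mean of compounds falling between control-based bounds plus 3 SD (cut at about 20% in these data); inactive = the rest.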
# Target: Disintegrin and metalloproteinase domain-containing protein 10 (Homo sapiens) (UniProt O14672)
# Test: human ADAM10 inhibitors, primary screen, biochemical, QFRET, HTS (AID 720582);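 note: 0% = DMSO wells while the 100% control is not disclosed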
# Conditions: recombinant ADAM10, EDANS/DABCYL FRET peptide cleavage, 3 h; at 7 µM; active compounds read high
# Sequence of Disintegrin and metalloproteinase domain-containing protein 10 (Homo sapiens) (O14672 214-748 limits assumed): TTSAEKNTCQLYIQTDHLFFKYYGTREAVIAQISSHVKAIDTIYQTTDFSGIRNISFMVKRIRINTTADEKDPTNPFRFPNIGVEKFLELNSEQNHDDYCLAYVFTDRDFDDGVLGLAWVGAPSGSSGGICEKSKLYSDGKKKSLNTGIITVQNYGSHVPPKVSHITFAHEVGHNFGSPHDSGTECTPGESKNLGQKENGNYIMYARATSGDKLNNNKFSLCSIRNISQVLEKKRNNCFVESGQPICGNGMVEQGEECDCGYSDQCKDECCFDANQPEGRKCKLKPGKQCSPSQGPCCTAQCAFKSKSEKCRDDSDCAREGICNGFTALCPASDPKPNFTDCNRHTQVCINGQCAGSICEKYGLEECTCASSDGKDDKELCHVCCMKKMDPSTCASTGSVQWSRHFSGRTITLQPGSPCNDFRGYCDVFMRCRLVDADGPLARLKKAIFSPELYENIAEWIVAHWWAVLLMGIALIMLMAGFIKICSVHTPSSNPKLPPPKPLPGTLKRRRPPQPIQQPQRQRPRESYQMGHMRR
row,SMILES,inhibition
1,Cc1nc(CNc2ncnc3ccc(-c4ccc5c(c4)OCO5)cc23)cs1,-136%
2,COc1ccc(C2CC(c3ccccc3)=NN2C(=O)c2ccc(Cl)c([N+](=O)[O-])c2)cc1 (stereo unspecified),-1.55%
3,O=C(CSC1=NCCS1)Nc1nc(-c2ccccc2)cs1,20.3% (active)
4,COC(=O)[C@]12C[C@H](CC(=O)NCc3cccs3)C(=O)N(CCc3ccc(OC)c(OC)c3)C1=C[C@H](C(C)C)O[C@@H]2C1CC1,-6.09%
5,N#Cc1cccc(C(=O)NCC2CCN(C(=O)C(=O)c3cc4ccccc4o3)CC2)c1,1.47%
6,COc1cccc(CNC(=O)CNS(=O)(=O)c2ccc3nc(C)sc3c2)c1OC,4.07%
7,Cn1c(Cc2cccs2)nnc1SCC(=O)Nc1ccccc1,-5.09%
8,Cc1cnc(C(=O)OCc2c(C)cc(C(C)(C)C)cc2C)cn1,21.7% (active)
9,CC(C)(C)CN1C(=O)C(=O)NC[C@H]1Cc1cccc2ccccc12,-16.5%
10,COc1ccc(C(C(=O)NC2CCCCC2)N(C(=O)CCl)c2ccccc2Cl)cc1 (stereo unspecified),-8.69%
11,Cc1ccc(-n2c(SCC(=O)Nc3ccc(S(=O)(=O)Nc4nccs4)cc3)nnc2-c2ccncc2)cc1,-1.24%
12,O=Cc1cn(CCOc2ccc(F)cc2)c2ccccc12,20.7% (active)
13,COc1ccc([C@@H]2[C@@H]3C(=O)N(C(C)(C)C)C(=O)[C@@H]3[C@]3(Cc4ccccc4)C(=O)N(c4cccc(Br)c4)C(=O)N23)cc1,33.4% (active)
14,C[C@@H](NC(=O)c1nc[nH]c1C(=O)N1CCN(C(=O)OC(C)(C)C)CC1)c1ccccc1,-5.64%
15,Oc1ccc(/C=C/c2c(F)cccc2F)c2cccnc12,5.02%
16,COc1cc(Cl)c(S(=O)(=O)N2CCN(Cc3ccc4c(c3)OCO4)CC2)cc1Cl,45.9% (active)
17,O=C(NCc1ccccc1)c1onc(CSc2nc3ccccc3[nH]2)c1C(=O)NCc1ccccc1,23.5% (active)
18,COc1ccc(N2CCN(CCNS(=O)(=O)c3ccc([N+](=O)[O-])cc3)CC2)cc1,5.38%
19,CC(C)(C)c1ccc(CSc2nnc(-c3cccs3)o2)cc1,-4.29%

row,SMILES,inhibition
1,C#CCN(C[C@@H]1[C@@H](OC(=O)NC2CC2)[C@@H](OC(=O)NC2CC2)Cn2c(=O)ccc(=O)n21)S(=O)(=O)c1ccc(C)cc1,-5.52%
2,CCC(CO)Nc1cccc2c1S(=O)(=O)N(Cc1cn(Cc3ccccc3C(F)(F)F)nn1)Cc1ccccc1O2 (stereo unspecified),-15.3%
3,Cc1cc(C)cc(NS(=O)(=O)c2ccc(Oc3ncc(C(F)(F)F)cc3Cl)cc2)c1,24% (active)
4,O=C(NCCc1c[nH]c2ccc(Cl)cc12)c1ccc([N+](=O)[O-])cc1,-1.95%
5,N#Cc1nc(COc2ccc(-c3ccccc3)cc2)oc1NCc1cccnc1,23.1% (active)
6,C[C@@H]1NC(=O)[C@@]2(C)[C@@H](c3ccccc3)[C@H]3COc4ccccc4[C@@H]3N2C1=O,-7.53%
7,O=C(NCc1cccs1)C1CCN(S(=O)(=O)c2ccccc2[N+](=O)[O-])CC1,7.43%
8,C=CCN1C(C(=O)OC)CN(Cc2cn(Cc3ccccc3)nn2)CCS1(=O)=O (stereo unspecified),2.91%
9,COc1ccc(C2=NN(C(=O)CSc3nc(=O)n4ccc(C)cc4n3)C(c3ccc(C)cc3)C2)cc1 (stereo unspecified),-4.74%
10,Cc1[nH]c2ccccc2c1C(=O)CN1CC(C)CC(C)C1 (stereo unspecified),-6.1%
11,CCCCOCCCNC(=O)C[C@H]1C[C@@]2(C(=O)OC)C(=C[C@H](COCc3ccccc3)O[C@@H]2C)N(Cc2cccc3ccccc23)C1=O,11.9%
12,C#CCN([C@H](C(=O)OC)C(C)CC)S(=O)(=O)c1ccccc1Br (stereo partly specified),5.73%
13,CC(NCc1ccco1)C(=O)N1CCCCC1 (stereo unspecified),-0.25%
14,CCN1C(=O)[C@H]2[C@@H](c3ccc(C)cc3)N3C(=O)N(c4cccc(Br)c4)C(=O)[C@@]3(CC)[C@H]2C1=O,4.57%
15,CCC(=O)Nc1ccc2c(c1)C(=O)N(C)[C@H]1CC[C@H](CC(=O)NCCOC)O[C@@H]1CO2,2.62%
16,CC1CCN(c2ccc(C(=O)O)cc2NS(=O)(=O)c2ccc(Br)s2)CC1,-0.83%
17,COc1cccc(CC2(CO)CCCN(Cc3nc(-c4cccs4)oc3C)C2)c1 (stereo unspecified),0.04%
18,Cc1cccc(NC(=O)C[C@H]2CC[C@H]3[C@@H](COc4ccc(NC(=O)Nc5ccccc5)cc4C(=O)N3C)O2)c1,5.56%
19,O=C(NC1CCC1)c1ccc(C#CC2CC2)cn1,-7.03%

row,SMILES,inhibition
1,O=C1CCC(C(=O)OCC(=O)Nc2ccc(OC(F)F)cc2)=NN1,5.49%
2,Cc1nc2ccc(C(=O)N3CCN(C(=O)C(C)(C)C)CC3)cc2n1C1CCCC1,1.94%
3,CC(NC(=O)COc1ccccc1)C(=O)NC1=NCCS1 (stereo unspecified),-1.01%
4,CN1C(=O)C(CC(=O)Nc2ccccc2)S/C1=N/c1nccs1 (stereo unspecified),8.04%
5,Cc1ccccc1CS(=O)(=O)Cc1ccc(C(=O)Nc2ccc(Cl)cc2)o1,-29%
6,COc1ccc(Cl)cc1NC(=O)CN(C)C(=O)c1ccc2n[nH]nc2c1,-4.74%
7,N#Cc1nc(Cc2cccc3ccccc23)oc1NCc1ccc2c(c1)OCO2,22.7% (active)
8,Cc1cc(C)cc(NC(=O)CSCc2cnn(-c3ccccc3)c2-n2cccc2)c1,20.7% (active)
9,CC[C@@]12C(=O)N(c3ccccc3)C(=O)N1[C@H](c1ccc(Br)cc1)[C@@H]1C(=O)N(C(C)(C)C)C(=O)[C@@H]12,15.3%
10,CC1(C)C=Cc2c(ccc3c2OC[C@@H](c2ccc(O)cc2O)C3)O1,26.4% (active)
11,COc1ccc([C@H]2CC(=O)C=C(c3ccc(OC(F)(F)F)cc3)C2)cc1OC,21% (active)
12,O=C1CC(c2ccc3c(c2)OCO3)N=C2N(CC3CC3)C/C(=C/c3ccccc3)N12 (stereo unspecified),-2.63%
13,O=C(CSc1nc2ccccc2s1)N=Nc1c(O)[nH]c2ccccc12,7.8%
14,CN(CCc1ccccc1)C(=O)Cn1nc(-c2ccccc2)ccc1=O,-9.95%
15,O=C(C1CCN(S(=O)(=O)c2ccccc2)CC1)N1CCN(C2CCCCC2)CC1,-10.1%
16,C[C@H](NC(=O)c1nc[nH]c1C(=O)NCC(=O)OC(C)(C)C)c1ccccc1,4.61%
17,COC(=O)c1ccccc1Sc1c(/C=N/OCc2ccc(Cl)cc2)c(C(F)(F)F)nn1C,-2.32%
18,O=S1(=O)c2ccc(Br)cc2OC[C@H](Cc2ccccc2)N1Cc1cn(Cc2ccccc2)nn1,-9.49%
